{"source": "PubChem BioAssay (EPA / NIEHS)", "note": "Records with an inconclusive call do not appear. Calls of active or inactive are those of the source. Rule for the calls: active = hit-call score of the fitted dose curve at least 0.9, where 1 is the maximum; inconclusive = response in the unintended direction; inactive = score below 0.9.", "data": [{"assay": "ACEA_ER_80hr: ACEA Biosciences xCELLigence Real-Time Cell Analysis on Estrogen Receptor Agonism for Proliferation (AID 2282667)", "conditions": "T47D proliferation, impedance (xCELLigence), 80 h", "in_short": "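Estrogen-driven proliferation is captured as electrode impedance in T47D cells 80 h after compound addition. Test articles ran at 8 concentrations, 1:4 dilutions from 100 uM final, in two replicate plates.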", "values": [{"compound": "CC=CC(=O)C1=C(C)C=CCC1(C)C", "outcome": "inactive"}, {"compound": "CCCCCCCCCCOC(=O)c1ccccc1C(=O)OCCCCCCCC", "outcome": "inactive"}, {"compound": "CCO[Si](CCC#N)(OCC)OCC", "outcome": "inactive"}, {"compound": "Cc1cc(O)c(C)c(C)c1O", "outcome": "inactive"}, {"compound": "C=C(C)C(=O)OCCC(C)OC(=O)C(=C)C", "note": "(stereo unspecified)", "outcome": "inactive"}, {"compound": "CCCCCCCCCOS(=O)(=O)O", "outcome": "inactive"}, {"compound": "CN(C)C", "outcome": "inactive"}, {"compound": "COc1ccccc1O", "outcome": "inactive"}, {"compound": "CC(C)(C)c1cc(CCC(=O)OCCSCCOC(=O)CCc2cc(C(C)(C)C)c(O)c(C(C)(C)C)c2)cc(C(C)(C)C)c1O", "outcome": "inactive"}, {"compound": "CCn1cc(C(=O)O)c(=O)c2ccc(C)nc21", "outcome": "inactive"}, {"compound": "NC(N)=NC(N)=NCCc1ccccc1", "outcome": "inactive"}, {"compound": "c1coc(CNc2ncnc3nc[nH]c23)c1", "outcome": "inactive"}, {"compound": "[Cl][Dy]([Cl])[Cl]", "AC50": "43 nM (active)"}, {"compound": "CC/C=C\\C#N", "outcome": "inactive"}, {"compound": "C=CC(C)(CCC=C(C)C)OC(=O)CC", "note": "(stereo unspecified)", "outcome": "inactive"}, {"compound": "CC1=CCC(=C(C)C)CC1", "outcome": "inactive"}, {"compound": "O=[N+]([O-])c1cc(N(CCO)CCO)ccc1NCCO", "outcome": "inactive"}, {"compound": "CCCCOCCOCCO", "outcome": "inactive"}, {"compound": "c1ccc(Sc2ccccc2)cc1", "outcome": "inactive"}, {"compound": "NS(=O)(=O)c1cc(C(=O)O)c(NCc2ccco2)cc1Cl", "outcome": "inactive"}, {"compound": "CCCCN(CCO)CCO", "outcome": "inactive"}, {"compound": "CC(C)CCCC(C)(C)O", "outcome": "inactive"}, {"compound": "CCC(C)(C)c1cc(O)c(C(C)(C)CC)cc1O", "outcome": "inactive"}, {"compound": "O=C(C=Cc1ccccc1)OCCCc1ccccc1", "outcome": "inactive"}, {"compound": "CC/C=C\\CCOC(=O)C(C)C", "outcome": "inactive"}, {"compound": "C=C(C)C(=O)OCCC[Si](OC)(OC)OC", "outcome": "inactive"}, {"compound": "[O-]/[N+](=N\\O)c1ccccc1", "outcome": "inactive"}, {"compound": "O=C(O)C(F)(F)C(F)(F)C(F)(F)C(F)(F)C(F)(F)C(F)(F)C(F)(F)C(F)F", "AC50": "14600 nM (active)"}, {"compound": "NC(N)=S", "AC50": "1290 nM (active)"}, {"compound": "OCCCO", "outcome": "inactive"}, {"compound": "CC(=O)c1ccc(O)cc1", "outcome": "inactive"}, {"compound": "CC1(C)CC(=O)CC(C)(C)N1", "outcome": "inactive"}, {"compound": "O=C1CCCCCCCCCCCC(=O)OCCO1", "outcome": "inactive"}, {"compound": "CCCO[Si](OCCC)(OCCC)OCCC", "outcome": "inactive"}, {"compound": "C[N+](C)(C)CCO", "outcome": "inactive"}, {"compound": "CCOC(=O)CC1(C)OCC(C)O1", "note": "(stereo unspecified)", "outcome": "inactive"}]}]}
